Laboratory results: PubChem BioAssay

Assay: probe aLefty2 binding to arrayed compounds – biochemical, biotinylated probe, 635/667 nm fluorescence, primary screen (AID 1094);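 further: score merges spot fluorescence near 667 nm with spot signal-to-noise ratio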
Settings: small-molecule microarray, higher = more signal

Which composite z-score does the source give for CCCC1(C(=O)OC)C=C2C(=C(C)C(=O)C2C)CN1 (stereo not given) here?
Its composite z-score is 0.0932.

With NCCCCCNC(=O)[C@@H]1C[C@@H]2C(=O)N[C@@H](CCCCN)C(=O)N2[C@@H]1c1ccc(O)cc1 as the compound, how does the composite z-score read?
Its composite z-score is 0.303.

With CCCN1C(=O)[C@]2(Cc3ccccc31)N=C(c1ccc(OCCCO)cc1)O[C@@H]2c1ccccc1 as the compound, how does the composite z-score read?
The composite z-score was -0.0391.

With CCN(CC)c1ccc(N2CC=CC34O[C@@H]5/C=C\CCCOC(=O)C5[C@H]3C(=O)N(C(C)CO)[C@@H]4C2=O)cc1 (stereo not given in full) as the compound, how does the composite z-score read?
Its composite z-score is -0.243.

With NC(=O)[C@H]1[C@@H]2C(=O)O[C@@H](c3ccccc3)[C@@H](c3ccccc3)N2[C@@H](c2ccc(OCCO)cc2)[C@]12C(=O)Nc1ccc(C#CCCO)cc12 as the compound, how does the composite z-score read?
The composite z-score was -0.0636.

For CC(C)C(CO)N1C(=O)[C@@H]2[C@H]3C(=O)OCC=C[C@H]3OC23C=CCN(c2ccc(Cl)cc2)C(=O)[C@@H]13 (stereo not given in full), which composite z-score is on record?
The composite z-score was -0.246.

For C=CCNC(=O)[C@@H]1[C@H]2C(=O)O[C@H](c3ccccc3)[C@H](c3ccccc3)N2[C@H](c2ccccc2OCCO)[C@@]12C(=O)Nc1ccc(C#CCC(C(=O)OC)C(=O)OC)cc12, which composite z-score is on record?
The composite z-score was -0.366.

With COc1ccc(C#Cc2ccc3c(c2)[C@]2(C(=O)N3)[C@H](C(=O)O)[C@H]3C(=O)O[C@H](c4ccccc4)[C@H](c4ccccc4)N3[C@@H]2c2ccc(O)cc2)cc1 as the compound, how does the composite z-score read?
Its composite z-score is -0.0042.

For CCCC[C@@H](O)C1=C(COC)C[C@H]2C(=O)N(Cc3ccccc3)C(=O)[C@H]2[C@H]1CO, which composite z-score is on record?
The composite z-score was -0.241.

With COC(=O)[C@@]1(Cc2ccc(F)cc2)[C@H]2c3cc(C(=O)N4CCCC4)n(Cc4ccc(C)c(F)c4F)c3C[C@H]2CN1C(=O)c1ccccc1 as the compound, how does the composite z-score read?
Its composite z-score is 0.136.

For C=CCNC(=O)[C@@H]1[C@H]2C(=O)O[C@H](c3ccccc3)[C@H](c3ccccc3)N2[C@H](c2ccc(O)cc2)[C@@]12C(=O)N(C(=O)OCCOC)c1ccc(C#CC3=CCCCC3)cc12, which composite z-score is on record?
The composite z-score was -0.156.

With C#Cc1cc2ccccc2oc1=O as the compound, how does the composite z-score read?
Its composite z-score is -0.313.

For COc1cc(NN2C(C(O)c3cc(OC)c(OC)c(OC)c3)C=CC3C(=O)N(C)C(=O)C32)cc(OC)c1OC (stereo not given), which composite z-score is on record?
The composite z-score was 0.16.

For CO[C@H]1O[C@H](CO)[C@@H](OC(=O)Nc2ccccc2)[C@H](OC(=O)c2cc3ccccc3[nH]2)[C@H]1OC(=O)c1cc2ccccc2[nH]1, which composite z-score is on record?
Its composite z-score is -0.0107.

Which composite z-score does the source give for CCOC(=O)C[C@H]1[C@H](OC(=O)Cc2ccc3c(c2)OCO3)[C@@H](NC(=O)c2ccc3ccccc3n2)c2cc(OCCCO)ccc2N1C(=O)c1ccc2ccccc2n1 here?
The composite z-score was -0.0708.

For COc1ccc(C#Cc2ccc3c(c2)[C@]2(C(=O)N3)[C@H](c3ccc(OCCO)cc3)N3[C@H](c4ccccc4)[C@H](c4ccccc4)OC(=O)[C@H]3[C@@H]2C(=O)NC[C@H](O)c2ccccc2)cc1, which composite z-score is on record?
Its composite z-score is -0.0977.

With NCCCCCNC(=O)[C@H]1C[C@H]2C(=O)N3CCC[C@H]3C(=O)N2[C@H]1c1cccc(OCCO)c1 as the compound, how does the composite z-score read?
Its composite z-score is 0.767.

For CO[C@H]1O[C@H](CO)[C@@H](OC(=O)Nc2ccc(Br)cc2)[C@@H]2OC(=O)[C@@H](Cc3ccccc3)C/C=C/C[C@H](Cc3ccccc3)C(=O)O[C@@H]12, which composite z-score is on record?
Its composite z-score is 0.0378.

Which composite z-score does the source give for CCOC(=O)[C@@H]1CCCCN1C(=O)C(=O)OC here?
The composite z-score was -0.0728.

With O=C(Cc1ccccc1)[C@H]1C2C=CCCC(c3ccccc3)=C2CN1Cc1ccccc1 (stereo not given in full) as the compound, how does the composite z-score read?
Its composite z-score is -0.207.

For CCOC(=O)C[C@H]1[C@H](OC(=O)Cc2ccc3c(c2)OCO3)[C@@H](NC(=O)C2CCCCC2)c2cc(OCCCO)ccc2N1C(=O)c1ccccc1, which composite z-score is on record?
Its composite z-score is -0.248.

Which composite z-score does the source give for C=C[C@H](C)[C@H](OC(=O)Nc1ccc(SC)cc1)c1ccc(OCCO)cc1 here?
The composite z-score was 0.0548.

Which composite z-score does the source give for CCCCC(CC)C(O)C1C=CC2C(=O)N(c3ccccc3)C(=O)C2N1Nc1ccccc1F (stereo not given) here?
The composite z-score was 0.222.

With Cc1ccc(C(C)CC(O)C2C=CC3C(=O)N(c4ccccc4)C(=O)C3N2Nc2ccccc2)o1 (stereo not given) as the compound, how does the composite z-score read?
The composite z-score was 0.326.

Which composite z-score does the source give for CCOC(=O)C1=C[C@@H](C(C)(C)C)N(S(=O)(=O)c2ccc(C)cc2)[C@H]1c1cccc2ccccc12 here?
The composite z-score was -0.034.

For CC(C)N1C(=O)C[C@@](C(=O)NC2CC2)(c2ccc([N+](=O)[O-])cc2)[C@H]1c1ccc(CO)cc1, which composite z-score is on record?
Its composite z-score is 0.0702.

With COC(=O)c1c(CC[C@@H](CO)NC(=O)N2CCC[C@H]2Cn2cc(C3(O)CCCCC3)nn2)oc(C(C)=O)c1C(=O)OC as the compound, how does the composite z-score read?
Its composite z-score is -0.124.

With NC(=O)NCC#Cc1ccc2c(c1)[C@]1(C(=O)N2)[C@H](c2ccccc2OCCO)N2[C@H](c3ccccc3)[C@H](c3ccccc3)OC(=O)[C@H]2[C@@H]1C(=O)NC[C@H](O)c1ccccc1 as the compound, how does the composite z-score read?
Its composite z-score is 0.448.

With CN(C)C(=O)[C@]1(CCC(=O)OC(C)(C)C)N=C(c2ccc(OCCCO)cc2)O[C@@H]1c1ccccc1CN=[N+]=[N-] as the compound, how does the composite z-score read?
The composite z-score was 0.0987.

With Cc1ccccc1C(O)C1C=CC2C(=O)NC(=O)C2N1Nc1ccccn1 (stereo not given) as the compound, how does the composite z-score read?
Its composite z-score is 0.0361.

Which composite z-score does the source give for COCCOC(=O)N1C(=O)[C@@]2(c3ccccc31)[C@H](C(=O)NC[C@H](O)c1ccccc1)[C@H]1C(=O)O[C@H](c3ccccc3)[C@H](c3ccccc3)N1[C@@H]2c1ccc(O)cc1 here?
The composite z-score was -0.109.

For CC1CC/C=C\[C@H]2OC34C=CCN(C(C)C)C(=O)[C@H]3N(CCO)C(=O)[C@@H]4C2C(=O)O1 (stereo not given in full), which composite z-score is on record?
Its composite z-score is -0.159.

For CCOC(=O)C=Cc1cccc(C)c1O, which composite z-score is on record?
Its composite z-score is -0.166.

For CCCCCCCCCCC(O)C1C=CC2C(=O)N(c3ccccc3)C(=O)C2N1Nc1ccc(C#N)cc1 (stereo not given), which composite z-score is on record?
Its composite z-score is 0.12.

Which composite z-score does the source give for COCC(=C=CC[C@H](O)c1ccc(CO)o1)CCO here?
Its composite z-score is -0.0501.
